Test results published in ChEMBL document CHEMBL3988442, “University of Dundee, Small-Polar-MMV Screening Library” (2021).
Out of some 48,000 compounds screened, about 13,000 (27%) showed an effect of 50% or more. The list shows a part of the results.

Test system: Wolbachia pipientis
Experiment: Anti-Wolbachia Cell-Based Screen
Type: functional
Set-up: scale not given: in the data most compounds retested in dose-response had high values
Details: 5 µM

SMILES | Percent Effect [%]
Cc1ncsc1C(=O)N(C)Cc1ccncc1 | -15.3
CCOCc1nn(C)c2c1CN(CCO)CC2 | 105.8
CNC(=O)c1cccc(CCNc2ccccn2)c1 | -20.45
O=C(CN1CCCC1c1nc(-c2ccccn2)no1)N1CCOCC1 (stereo unspecified) | -3.547
CCCc1nc(CN2CCN(C(C)c3nc(C4CC4)no3)CC2)no1 (stereo unspecified) | 124.6
Cc1ccc2c(n1)N(CCN(C)C)CCN(C(=O)c1ccco1)C2 | 15.51
COCCCNC(=O)CN(C)C(=O)c1cc(C)ccc1N(C)C(C)C | -2.233
Cc1nc(C)n(CC2CCCCN2CCCN2CCCC2=O)n1 (stereo unspecified) | -1.453
CS(=O)(=O)N1C[C@@H]2COC[C@]2(COCC(=O)N2CCCC2)C1 | 114.9
Cn1nc(CN2CCCC2)c2c1CN(C(=O)Nc1cccc(F)c1)CC2.O=C(O)C(F)(F)F | -17.26
Cc1nnc(NCC(c2cccs2)N2CCCC2)c(C#N)c1C (stereo unspecified) | 15.53
Cc1ccc(C(=O)N2CCO[C@H]3[C@@H](OCc4ccccn4)CC[C@@H]32)o1.O=C(O)C(F)(F)F | -5.404
Cn1c(CN2CCOC(c3nc(C(C)(C)C)n[nH]3)C2)nnc1C1CC1 (stereo unspecified) | 2.258
CN1N=C(C(=O)N2CCCC(CCc3ccccc3F)C2)CCC1=O (stereo unspecified) | -18.53
CCOC(=O)NCC(=O)Nc1nc2ccccc2n1C(C)(C)C | 17.02
c1cnn(CC2CN(CC3CCCCC3)CCO2)c1 (stereo unspecified) | 102.2
CN(C)c1cc2c(nn1)CCN(C(=O)Cc1noc3ccccc13)C2 | 12.15
CC(C)Nc1nc2c(c(NC3CC3)n1)CN(C(=O)c1ccnnc1)CC2 | 10.08
COCC1CCN(S(=O)(=O)N2C[C@@H](C)[C@@](C)(O)C2)CC1 | 1.126
CCn1cc2c(n1)CN(S(=O)(=O)c1ccc(C)cc1)CC2COC (stereo unspecified) | -1.212
O=C(NCC1CCOCC1)c1cc(-c2ccncc2)c2cnccc2n1 | 108.8
Cc1cnn(C2CCCN(C(=O)c3c(C)oc4nc[nH]c(=O)c34)C2)c1 (stereo unspecified) | -0.5439
O=C(O)C(F)(F)F.OCCOCc1ncn2c1CN(Cc1cccs1)CCC2 | 0.3209
CC(C)CN1CC[C@@H]2[C@H](CC1)N(S(C)(=O)=O)CCS2(=O)=O.O=C(O)C(F)(F)F | 96.88
Cc1nnc(CN2CCCC(CCc3ccccc3C(F)(F)F)C2)o1 (stereo unspecified) | 7.283
CC(C)C[C@H](N)C(=O)N1CCSc2ccccc2C1.Cl | 104.5

SMILES | Percent Effect [%]
CC(=O)NC[C@H]1OC[C@@H](NC2CCC(F)(F)CC2)[C@@H]1O | -10
CCOc1ccc(NC(=O)NCC(C)(O)c2cccs2)cc1 (stereo unspecified) | 123.8
CC(C)CC(=O)N1CCN(C(=O)N(C)C)CC2(CC(=O)N(C)C2)C1 (stereo unspecified) | -13.83
O=C(Nc1ccccc1)N1CCn2nnc(COc3cccnc3)c2C1.O=C(O)C(F)(F)F | -20.87
CCOC(=O)CN1CCC2(CC1)CC(NC(=O)c1ccccn1)CO2 (stereo unspecified) | -1.011
Cc1cc(N2CCCC(c3[nH]ncc3Cc3ccccc3)C2)nc(N)n1 (stereo unspecified) | 51.86
Cc1ccc(-c2nc(C(=O)N3CCCCC3CNS(C)(=O)=O)cs2)cc1 (stereo unspecified) | 5.411
CC(CC#N)N(C)Cc1ccc(F)cc1C#N (stereo unspecified) | 3.658
Brc1cnc(NCCCOCC2CCOCC2)nc1 | 13.33
Cc1ncnc2c1CCN(C(=O)c1cccnc1)CC2 | -9.06
CC(C)[C@H]1CN(CC2CCC2)C[C@@H]1NC(=O)c1ccc(=O)[nH]c1 | 7.651
COCCNC(=O)[C@H]1CO[C@H]2CCN(Cc3cccs3)C[C@H]2C1 | 107.4
O=C(NC1CC1)N1CCCC2(CCCCN2)C1.O=C(O)C(F)(F)F (stereo unspecified) | -8.648
Cc1cc(C)n(CC2CN(CC(=O)N3CCNC3=O)CCO2)n1 (stereo unspecified) | 88.91
CCC1CN(CC(=O)NCc2ccco2)CCO1 (stereo unspecified) | -17.78
CC(C)Cn1cncc1CNC(=O)c1cccc(-n2cnnc2)c1 | 1.824
Fc1cccc(-c2nnn3c2COCC(CNCc2nccs2)C3)c1.O=C(O)C(F)(F)F (stereo unspecified) | -16.94
Cc1nsc(NC2CCOC3(CCCCC3)C2)n1 (stereo unspecified) | -0.6251
O=C(O)C(F)(F)F.O=C(c1cccc(F)c1)N1CC[C@H]2[C@H]1CCN2CC1CCOCC1 | -10.34
NC(=O)C1CN(C(=O)Nc2ccccc2SC(F)(F)F)CCO1 (stereo unspecified) | -3.203
CCOc1ccc(C(=O)N2C[C@H]3CC[C@@H]2CN(C)C3)cc1OCC | -32.38
CC(C)n1cnnc1CN(C)C(=O)C1CCCN(C2CCN(C)CC2)C1 (stereo unspecified) | 110.4
Cc1noc([C@@H]2C[C@H]3CN(C(=O)C4CCN(C)CC4)C[C@H]3O2)n1.O=C(O)C(F)(F)F | 11.84
CS(=O)(=O)NC1CCN(Cc2coc(-c3ccc(Cl)cc3)n2)CC1 | 11.26
COc1ccc(N2CCC(NC(=O)c3sccc3C)CC2)cc1 | 79.74
Cc1ccc(CNC(=O)c2nc3c(n2C)CCN(c2ncccn2)C3)o1 | 77.66

SMILES | Percent Effect [%]
Cc1nnc(CN(Cc2ccc(Cl)c(Cl)c2)C(C)C)o1 | 6.742
CCc1nc(CN2CCN(C(C)c3nc(C4CC4)no3)CC2)no1 (stereo unspecified) | 112.7
CCCN1CCCN(c2ccc(-n3ccc(C)n3)nn2)CC1 | -2.54
CCC[C@H]1CN(c2nccc(OC)n2)C[C@@H]1NC(=O)C1CCOCC1 | -2.049
CN(C)C(=O)C1CCN(C2CCN(CC3CC3)CC2)CC1.O=C(O)C(F)(F)F.O=C(O)C(F)(F)F | 109
CN(CC(=O)NC1CC1)S(=O)(=O)c1ccc(F)cc1Cl | -5.607
O=C(Cc1ccncc1)N1C[C@@H]2CC[C@H](C1)N(Cc1ccccc1)C2=O | 6.116
CN(Cc1cc[nH]n1)C(=O)c1cccc(CCC(C)(C)O)c1 | -7.029
Cc1nn(C)c2ncc(S(=O)(=O)N3CCCC(C(N)=O)C3)cc12 (stereo unspecified) | -2.512
CCCNc1ccc(C(=O)NCCc2ccc(Cl)cc2)cn1 | 106.9
COc1ncccc1CN1CCC2(CC1)CN(c1ccccn1)CCO2.O=C(O)C(F)(F)F.O=C(O)C(F)(F)F.O=C(O)C(F)(F)F | 8.158
CC(C)(C)OC(=O)N1CCN(S(C)(=O)=O)C2(CCCCC2)C1 | 138.8
Cn1ccnc1-c1cn(CCCc2csc(N)n2)nn1 | 106.8
Cc1ccc(O)c(CNC2CCc3nc(C)nn3C2)n1 (stereo unspecified) | 92.84
O=C(O)C(F)(F)F.O=C(O)C(F)(F)F.c1csc(CN2CCC3(CC2)CCN(CC2CCOCC2)C3)n1 | -8.285
CNC(=O)c1cc2c(nc1NCC(C)C)CCN(CC1CC1)CC2.O=C(O)C(F)(F)F.O=C(O)C(F)(F)F | 9.792
Cc1cc(-n2cccn2)ccc1CN1CCOCC(CN(C)C)C1 (stereo unspecified) | -16.76
COc1ccccc1S(=O)(=O)N1CCC2(CC1)[C@H](O)C[C@@H]2O | -0.7897
COc1cccc(-c2cc(NCCN(C)C)nc3[nH]ccc23)n1 | -69.14
COc1ncccc1NC(=O)N(Cc1ccc(C(N)=O)cc1)C1CC1 | 99.11
Cc1cc(C)n(C2CCCN(C(=O)Cc3csc(C)n3)C2)n1 (stereo unspecified) | 1.332
Cc1nc(CNC2CCc3nc(C(C)C)nn3C2)oc1C (stereo unspecified) | 22.08
COCCn1ccnc1C1CCN(C(=O)C(O)c2ccc(F)cc2)CC1 (stereo unspecified) | -18.13
Cc1nn(C)cc1CN1CCCCCC1c1ccccc1Cl (stereo unspecified) | 134.4
Cc1noc(C)c1C(=O)NCCN1CCN(c2ccccc2)CC1 | 7.051
O=C(CNc1cc2c(cc1Cl)OCCCO2)NCc1ccc(F)cc1 | 5.92

SMILES | Percent Effect [%]
CC(NC(=O)Nc1cccnc1N1CCOCC1)c1ccccn1 (stereo unspecified) | -6.169
COCCNC(=O)c1nc2c(s1)CCCN2c1ccc(C)nn1 | 1.037
N#CC1(NC(=O)CN2CCc3c(ncn3C3CC3)C2)CCCC1 | -4.395
COc1ccccc1-c1ccnc2nc(N3CCCCC3)[nH]c(=O)c12 | 113.6
Cn1nc(Br)c2c(=O)n(CCc3ccccc3)cnc21 | -21.91
COc1ccc(CN2CCN(C(C)=O)CC2)cc1SC(F)(F)F | -8.503
COCC(=O)N1CCCC1c1cc(N2CCN(C(C)=O)CC2)cc(C)n1 (stereo unspecified) | 110.9
c1ccc(CN2CCC(Nc3ncnc4c3CCNCC4)C2)cc1 (stereo unspecified) | 76.79
COc1ccc(-c2noc(C3CC(C(C)C)=NO3)n2)cc1 (stereo unspecified) | -24.09
O=C(c1cnccn1)N1CCCC(Cc2cccc3ncccc23)C1 (stereo unspecified) | 146.1
Cc1cc(C)cc(CN2C[C@H]3COC[C@H](N4CCN(C)CC4)[C@H]3C2)c1.O=C(O)C(F)(F)F.O=C(O)C(F)(F)F.O=C(O)C(F)(F)F | -30.24
COCCN1CC[C@@H]2O[C@@H](COCC(=O)N3CCCC3)CC[C@@H]21.O=C(O)C(F)(F)F | -7.716
O=C(NS(=O)(=O)c1ccc(F)c(F)c1)c1cscn1 | 8.824
Cc1cc(N2CCc3c(nc(C(C)C)n3C)C2)nc(N)n1 | 12.43
CN(C)C(=O)CN1CCC2(COCc3cnc(-c4cccnc4)nc32)C1.O=C(O)C(F)(F)F.O=C(O)C(F)(F)F (stereo unspecified) | 108.5
COC1CCN(C(=O)c2nn(-c3ccc(C(C)C)cc3)cc2O)CC1 | 2.392
CC(=O)Nc1nc(-c2ccc(F)cc2)c[nH]1 | 8.711
CC(C)Oc1ncc(C(=O)N2CCC(CC(N)=O)CC2)cc1Cl | -16.32
COC(=O)C(CCSC)NC(=O)Cc1c(C)nn(-c2ccccc2)c1C (stereo unspecified) | -1.135
O=C1CCC2(CCCO2)CCN1Cc1noc(C2CCCC2)n1 (stereo unspecified) | 15.53
CCOCc1nc2c(c(N3CC=CC3)n1)CCN(Cc1ccco1)CC2 | -6.095
CCNc1cc2c(nn1)CCN(C(=O)c1cc3c(s1)CCOC3)C2 | 6.196
CCc1ccc(CNC[C@H]2C[C@@H](CO)N(C)[C@H]2c2ccccc2F)o1 | -16.71
